Compound activity from PubChem.
Rows were chosen to be rich in hits. Some 9.3% of all compounds tested hit in one or more screens of this group.
SMN2 splice up: qHTS Assay for Enhancers of SMN2 Splice Variant Expression; HEK293 SMN2-luciferase splicing reporter, luminescence, 30-36 h; Potency, µM (titrated, usually from 46.1 µM), for the others: at the highest dose activity change, positive = activation, most hits filed as activators; 2.8% of 210,000 active; AID 1458, 2008; also: % of control where 0% means no effect; nearly all actives have a fitted effect of over 55% in size
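qHTS luciferase splicing reporter: luminescence rises when SMN2 exon 7 is included in transfected HEK293 cells. Compound exposure lasted 30-36 h at 37C, with 4.5 mM final sodium butyrate as control, followed by a ONE-Glo read.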
ELG1 genotoxic: qHTS screen for small molecules that induce genotoxicity in human embryonic kidney (HEK293T) cells expressing luciferase-tagged ELG1; Potency, µM (titrated, usually from 46 µM), for the others: top-dose activity change, positive = activation, hits mostly activators; AID 504466, 2011; 1.3% of 330,000 active; HEK293T ELG1-luciferase reporter, luminescence, 16 h; also: % of control where 0% means no effect; nearly all actives have a fitted effect of over 60% in size
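Step 1: seed 2,000 HEK293T ELG1-luciferase cells per well. Step 2: add compound or DMSO, incubate 16 hr at 37 °C. Step 3: ONE-Glo, 30 min at room temperature, read luminescence.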
NPC1 promoter act: qHTS Assay for NPC1 Promoter Activators | Huh7 NPC1 promoter luciferase reporter, 24 h | Potency, µM (doses to about 9.22 µM), for inactives: at the highest dose activation, hits mostly activators | 2.4% of 320,000 active; also: % of control where 0% means no effect; nearly all actives have a fitted effect of over 60% in size
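Luminescence from an NPC1 promoter-driven luciferase reporter in stably transfected Huh7 cells was measured after 24 h compound treatment at 37 °C, followed by 10 min ambient incubation with luciferase detection reagent.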
FLuc counter: qHTS profiling assay for firefly luciferase inhibitor/activator using purifed enzyme and Km concentrations of substrates (counterscreen for miR-21 project). Luciferin 4-monooxygenase (Photinus pyralis), P08659. purified FLuc, Km substrates, luminescence inhibition. Potency, µM (highest dose often 57.5 µM), for inactives: at the top dose activity change, negative = inhibition, usual class: inhibitors. 6.9% of 360,000 active. AID 588342, 2011;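 also: plate controls were vehicle for no effect and reference inhibitor for full effect; nearly all actives have a fitted effect of over 55% in size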
Target sequence (P08659 whole entry, looked up): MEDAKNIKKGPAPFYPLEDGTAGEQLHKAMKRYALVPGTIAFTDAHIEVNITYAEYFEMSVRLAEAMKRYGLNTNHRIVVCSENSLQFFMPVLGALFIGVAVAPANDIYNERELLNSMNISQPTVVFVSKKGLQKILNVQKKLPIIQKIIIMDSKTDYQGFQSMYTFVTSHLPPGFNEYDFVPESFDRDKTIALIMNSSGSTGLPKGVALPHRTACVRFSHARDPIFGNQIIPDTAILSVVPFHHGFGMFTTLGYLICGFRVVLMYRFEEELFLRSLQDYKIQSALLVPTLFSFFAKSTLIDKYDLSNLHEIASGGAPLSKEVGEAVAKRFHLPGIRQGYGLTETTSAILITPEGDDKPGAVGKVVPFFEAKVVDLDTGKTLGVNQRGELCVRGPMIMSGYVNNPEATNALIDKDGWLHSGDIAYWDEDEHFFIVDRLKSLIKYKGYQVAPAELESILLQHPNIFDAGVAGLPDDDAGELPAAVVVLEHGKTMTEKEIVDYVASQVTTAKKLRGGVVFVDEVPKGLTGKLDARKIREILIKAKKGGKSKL
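Purified P. pyralis luciferase (10nM final) with 10uM D-luciferin and 10uM ATP (Km levels) in 50mM Tris acetate pH 7.5, 10mM Mg acetate, 0.01% Tween-20, 0.05% BSA; qHTS 6-point titration, ~60 µM downward; luminescence read.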
Rab9 promoter act: qHTS Assay for Rab9 Promoter Activators. Huh7 Rab9 promoter-luciferase reporter, luminescence, 24 h. Potency, µM (titrated, usually from 9.22 µM), for the others: at the highest dose activation, negative = inhibition, actives largely listed as activators. 2.8% of 320,000 active; also: % of control where 0% means no effect; nearly all actives have a fitted effect of over 60% in size
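Luciferase signal after 10 min detection reagent at ambient indicates Rab9 promoter upregulation; stably transfected Huh7 cells were treated 24 h with compound in DMSO at 37 °C, 5% CO2.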
ELG1 repair inh: qHTS screen for small molecules that inhibit ELG1-dependent DNA repair in human embryonic kidney (HEK293T) cells expressing luciferase-tagged ELG1 | HEK293T ELG1-luciferase reporter, luminescence, 16 h; DNA damage induced by 5-fluorouridine | Potency, µM (top dose mostly 46.1 µM), for the others: at the highest dose activity change, negative = inhibition, most hits filed as inhibitors | 2.3% of 330,000 active; also: % is scaled to controls: 0 for no effect and ±100 for the full control effect; nearly all actives have a fitted effect of over 55% in size
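Cells (2,000 per well) received 5-fluorouridine plus test compound or DMSO and were incubated 16 hr at 37 °C, 5% CO2. Luciferase activity was read by luminescence 30 min after ONE-Glo addition; signal suppression marked inhibition of damage-induced ELG1 function.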
* hit, by the source's call; ? = inconclusive; . = not tested or not shown; [ ] = another dose, or the depositor's remark. Calls follow the shape of the dose curve; as a rule, active = well fitted curve in the direction sought with a large enough effect; inconclusive = small, poorly fitted or top-dose-only effect, or another doubt; inactive = no such curve, though single readings can be large; an effect the other way counts as inactive or inconclusive. Potency is read from the fitted curve at half-maximal effect.

SMILES	SMN2 splice up	ELG1 genotoxic	NPC1 promoter act	FLuc counter	Rab9 promoter act	ELG1 repair inh
COc1nc(NCCc2ccc(OC)c(OC)c2)nc(Nc2ccccc2)n1	.	-6%	25%	?	24%	?
CCC(=O)c1cc2c(cc1NC(=O)c1ccc(C)cc1)OCCO2	?	?	-2%	-1%	0%	0%
O=C(Nc1cccc(O)c1)c1cc(-c2ccccc2Cl)on1	.	?	?	0.38µM*	19%	?
Cc1ccc(C)c(-n2cc(CNC(C)Cn3cncn3)c(-c3ccccc3)n2)c1 (configuration not stated)	.	-10%	0%	-3%	-11%	?
COc1ccccc1OCC(=O)NNC(=O)C1CCN(c2ncnc3sc(C)c(C)c23)CC1	.	-8%	-4%	3%	-1%	?
O=C(NCCC1=CCCCC1)c1cnc2n(c1=O)CCS2	11µM*	?	?	?	?	?
Cc1ccc(C)c(N2CCN(c3nc4ccccc4c4nc(-c5cccnc5)nn34)CC2)c1	-2%	.	.	-1%	.	.
CCOc1ccccc1NC(=O)CSc1nc2c(sc3ccccc32)c(=O)n1CCCC(=O)NC1CCCC1	0%	.	.	-3%	.	.
CC(C)(C)c1ccc(-c2nc(C#N)c(N3CCC(C(N)=O)CC3)o2)cc1	.	1%	-1%	21µM*	0%	3%
CCOc1ccc(NC(=O)C2CCN(S(=O)(=O)c3ccc4c(c3)oc(=O)n4C)CC2)cc1	5%	.	.	2%	.	.
O/N=C/C1=C(Cl)c2ccccc2CC1	-10%	0%	-7%	?	-4%	13%
CCOc1ccccc1C(=O)N1CCc2cc(OC)c(OC)cc2C1COc1ccc(OC)cc1 (configuration not stated)	.	.	.	4%	.	.
CCOc1ccc(S(=O)(=O)N2CCN(C(=O)c3ccc(-n4cncn4)c([N+](=O)[O-])c3)CC2)cc1	.	-1%	-2%	5%	-6%	-13%
CC(C)OC(=O)c1c(NC(=O)COc2cccc(Br)c2)sc2c1CCCC2	19%	.	.	-3%	.	.
CCn1cc(Br)c(C(=O)Nc2ccc(C(=O)OC(C)C)cc2)n1	-10%	-2%	?	15µM*	?	14%
CC1=NOC(=O)/C1=C/c1ccc(-c2ccc(Cl)cc2)o1	-16%	-13%	-3%	8.5µM*	-4%	-13%
Cc1c(CNC2CCCCC2)c(C(=O)O)c(C)n1Cc1ccc(F)cc1	-8%	.	.	2%	.	.
O=C(O)c1cccc(NC(=O)c2cccc(S(=O)(=O)N3CCCCC3)c2)c1	24%	?	?	6µM*	2.8µM*	?
CCOc1ccccc1NC(=O)c1ccc2c(Cl)c3c(nc2c1)CCC3	22%	.	.	0.85µM*	.	.
O=C(Nc1ccc(F)cc1)c1ccc2nc[nH]c2c1	?	5%	26%	?	18%	?
O=C(Nc1ccccc1)c1cccc(N2C(=O)C3C4C=CC(C5CC45)C3C2=O)c1 (configuration not stated)	.	-15%	-1%	-16%	-6%	?
O=C(COC(=O)CNC(=O)c1ccccc1)NC1CCCC1	.	3%	-5%	4%	-1%	9%
CC(O)CC(=O)NOCc1ccccc1 (configuration not stated)	.	6%	.	.	.	14%
COc1ccc(/C=C2\CCC/C(=C\C=N\N(C)C)C2=O)cc1	-19%	5%	6%	11µM*	19%	11%
CC(C)(C)OC(=O)NCCOC(=O)c1[nH]cnc1C(=O)NCc1ccccc1	.	0%	-3%	4%	0%	-7%
SMILES	SMN2 splice up	ELG1 genotoxic	NPC1 promoter act	FLuc counter	Rab9 promoter act	ELG1 repair inh
Cc1ccc(C)c(NC(=S)Nc2ncccc2C)c1	.	?	22%	17µM*	?	?
CN1CCN(C(=O)C2=C[C@H](c3ccc(C(F)(F)F)cc3)C[C@H](OCc3ccc(CO)cc3)O2)CC1	.	1%	1%	0%	1%	14%
COc1ccc(S(=O)(=O)Nc2cccc3c2O[C@H](CN(C)S(=O)(=O)c2cn(C)cn2)[C@@H](C)CN([C@H](C)CO)C3=O)cc1	.	4%	.	.	.	6%
CC(NC(N)=O)C(=O)OCC(=O)c1ccc(-c2ccccc2)cc1 (configuration not stated)	26%	7%	10%	12µM*	18%	?
Cc1cccc(NS(=O)(=O)c2cc(C(=O)OC(C)C(=O)NCc3ccc4c(c3)OCO4)ccc2C)c1 (configuration not stated)	-24%	-5%	0%	-6%	-3%	23µM*
CC(C)Cc1nnc(NC(=O)C2CC(=O)N(c3ccc4c(c3)OCCO4)C2)s1 (configuration not stated)	.	0%	-3%	3%	-2%	-27%
Cc1snnc1C(=O)NC(=S)Nc1ccccc1	.	2%	2%	0%	4%	0%
O=C(CSc1nnc2[nH]c(=O)cc(-c3ccccc3)n12)Nc1ccccc1C(F)(F)F	.	.	.	2.7µM*	.	.
COc1ccc(C(=O)Nc2ccc(C(=O)NCCc3ccccc3)cc2)cc1	.	6%	-3%	-6%	-2%	0%
COc1ccc(NC(=O)c2ccccc2F)cc1Cl	?	9.2µM*	2.2µM*	9.5µM*	2.2µM*	?
COc1ccccc1N(C)S(=O)(=O)c1ccc(C(=O)Nc2nc(C)cs2)cc1	-45%	-23%	-5%	-1%	-3%	13µM*
O=C(Nc1ccccc1)Nc1cccn(Cc2c(F)cccc2Cl)c1=O	.	0%	26%	11µM*	?	-9%
Cc1nc(C)c(-c2csc(Nc3ncccc3C)n2)s1	.	?	2.5µM*	6.7µM*	1.3µM*	?
CC(=O)Nc1ccc(C(=O)Nc2nc(-c3cccnc3)cs2)cc1	?	-2%	-1%	?	1%	1%
CCOc1ccccc1NC(=O)C1CCCN1S(=O)(=O)c1ccc2nc(-c3ccccc3)[nH]c2c1 (configuration not stated)	.	.	.	-15%	.	.
O=C(Nc1ccc(OC(F)(F)F)cc1)c1ccc(-n2cncn2)nc1	-25%	-3%	-18%	-2%	-11%	?
CCN1CCN(Cc2ccc(NC(=O)c3cc(NC(=O)c4nccnc4N)cc(OC)c3)cc2C(F)(F)F)CC1	.	-6%	0%	13µM*	-3%	-17%
